Source: PubChem (National Center for Advancing Translational Sciences (NCATS))
Shown are actives, neighbours in structure and some others; about 2.6% of the full set was active somewhere.
Cruzain noTriton – blocks cruzain activity in detergent-free assay | purified cruzain, Z-FR-AMC fluorescence, no detergent | Potency, µM, inactives show max response, negative = inhibition, most hits filed as inhibitors | 200,000 tested, 2.3% active;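 note: plate controls were enzyme without inhibitor for no effect and buffer without enzyme for full effect; nearly all actives have a fitted effect of over 40% in size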
Target sequence (P25779 123-467 limits assumed): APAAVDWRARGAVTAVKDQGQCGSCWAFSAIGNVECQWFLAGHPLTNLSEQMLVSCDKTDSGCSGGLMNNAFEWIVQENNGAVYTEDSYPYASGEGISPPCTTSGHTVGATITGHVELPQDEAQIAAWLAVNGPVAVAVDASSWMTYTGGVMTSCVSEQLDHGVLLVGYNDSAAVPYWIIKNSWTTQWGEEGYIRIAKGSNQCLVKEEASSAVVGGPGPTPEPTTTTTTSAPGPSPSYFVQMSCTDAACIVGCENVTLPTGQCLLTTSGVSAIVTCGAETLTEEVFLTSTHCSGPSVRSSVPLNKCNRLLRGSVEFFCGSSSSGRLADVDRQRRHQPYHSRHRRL
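Purified cruzain at 1.5 nM, pre-incubated 15 min with compound at room temperature in 100 mM sodium acetate pH 5.5, 5 mM DTT, 0.00005% Triton X-100. Reaction started with 2 uM Z-FR-AMC; AMC fluorescence increase over 60 s gives rate.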
Cruzain Triton – blocks cruzain activity in presence of Triton detergent; P25779; purified cruzain, Z-FR-AMC fluorescence, 0.01% Triton; Potency, µM, for the others: max response, negative = inhibition, usual class: inhibitors; 200,000 tested, 0.43% active;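 note: plate controls were neutral wells for no effect and buffer without enzyme for full effect; nearly all actives have a fitted effect of over 40% in size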
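Cruzain (1.5 nM) preincubated 15 min at RT with compound in 100 mM sodium acetate pH 5.5, 5 mM DTT, 0.01% Triton X-100. Reaction started with 2 uM Z-FR-AMC; AMC fluorescence (ex 360/em 450 nm) change over 60 s gave rate.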
Papain inh – papain (Carica papaya) inhibition counter-screen; Potency, µM, for the others: max response, negative = inhibition, most hits filed as inhibitors; purified papain, Z-FR-AMC fluorescence cleavage; shares compounds with Cruzain Triton; 410 tested, 41% active;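 note: 0% = no-compound wells and -100% = no-enzyme wells; nearly all actives have a fitted effect of over 35% in size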
Target sequence (P00784 whole entry, looked up): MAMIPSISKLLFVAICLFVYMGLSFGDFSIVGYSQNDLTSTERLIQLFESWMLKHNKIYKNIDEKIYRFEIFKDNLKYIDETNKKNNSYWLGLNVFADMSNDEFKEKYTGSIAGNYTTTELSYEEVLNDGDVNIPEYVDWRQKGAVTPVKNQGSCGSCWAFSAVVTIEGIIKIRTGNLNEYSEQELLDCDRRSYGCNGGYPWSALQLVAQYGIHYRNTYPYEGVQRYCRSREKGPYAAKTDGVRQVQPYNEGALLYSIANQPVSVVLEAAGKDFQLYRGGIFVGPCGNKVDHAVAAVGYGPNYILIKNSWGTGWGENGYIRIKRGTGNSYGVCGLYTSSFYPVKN
An asterisk follows results filed as active; ? = inconclusive; . = not tested or not shown. Calls come from the whole dose curve; as a rule, active = well fitted curve in the direction sought with a large enough effect; inconclusive = small, poorly fitted or top-dose-only effect, or another doubt; inactive = no such curve, though single readings can be large; an effect the other way counts as inactive or inconclusive. Potency is the fitted concentration of half-maximal effect.

SMILES	Cruzain noTriton	Cruzain Triton	Papain inh
Cc1cc(C)nc(SCc2cc(=O)c(OC(=O)c3ccc(Br)o3)co2)n1	-14.6%	?	.
O=C(CNC(=O)c1ccccc1)OCC(=O)c1ccccc1	.	.	-24.7%
Cc1cc(C)n2nc(-c3ccc(F)cc3)nc2n1	-5.7%	6.9%	.
O=C1N/C(=N\N=C\c2cccs2)SC1Cc1ccc(Cl)cc1 (stereo not given)	2.51µM*	-5.7%	.
Cc1cc(SCC(=O)N2CCC(c3noc4ccc(F)cc34)CC2)nc2ccccc12	-13.4%	-1.8%	.
CC(C)Nc1nc(C#N)nc(NC(C)C)n1	15.8µM*	11.2µM*	5.01µM*
CC(C)Nc1nc(C#N)nc(Nc2ccccc2)n1	.	.	2.24µM*
Cn1nc(-c2ccc(Cl)cc2)nc2c(=O)n(C)c(=O)nc1-2	1.58µM*	1.58µM*	-20.2%
N#Cc1nc(N2CCOCC2)nc(N2CCOCC2)n1	1.26µM*	1.12µM*	1.26µM*
COc1ccccc1N1CCN(C(=O)C2CCN(S(=O)(=O)c3cnc[nH]3)CC2)CC1	4.0%	-0.5%	.
N#Cc1nc(NCCCCO)nc(Nc2ccccc2)n1	.	.	2.24µM*
COc1cc(OC)cc(C(=O)Nc2ccc(-c3nc4ccccc4o3)cc2)c1	?	-4.8%	.
CC(C)CC(=O)OC1C(N2CCOCC2)c2c(ccc(/C=C/C(=O)N3CCOCC3)c2O)OC1(C)C (stereo not given)	?	-24.2%	14.1µM*
Cc1ccc(CNC(=O)c2c(C)oc3nc(C)nc(N4CCOCC4)c23)cc1	-11.1%	0.2%	.
Cn1c(C(=O)NCCN2CCCCCC2)cc2c(=O)n(C)c3ccccc3c21	7.94µM*	10µM*	-19.9%
O=Nc1c(O)n(Cc2ccc(Cl)cc2)c2ccccc12	-13.5%	-16.5%	.
C[C@H](NC(=O)c1ccccc1Cl)C(=O)OC(C(=O)Nc1cc(C(F)(F)F)ccc1Cl)c1ccccc1 (stereo not given in full)	-29.6%	?	.
Cn1c(SCc2ccc(Br)cc2)nc2c([nH]c3ccccc32)c1=O	2.2%	0.0%	.
COc1ccc(-n2c(C)nn(C)c2=O)cc1	-3.1%	10.6%	.
CCOC(=O)/C(C)=N/NC(C)=O	-2.9%	7.9%	.
O=C(COc1ccc(F)cc1)NCCc1nc2ccccc2[nH]1	-7.6%	1.58µM*	3.55µM*
COc1ccc(-c2nc3scc(CCNS(=O)(=O)c4ccc(F)c(C(F)(F)F)c4)n3n2)cc1OC	?	-10.1%	.
COc1ccc(-c2nn3c(-c4cc(C)[nH]n4)nnc3s2)cc1	.	.	7.5%
COc1ccccc1NC(=O)Cn1c(=O)n(Cc2ccco2)c(=O)c2oc3ccccc3c21	-5.4%	-2.3%	.
COC(=O)CNC(=O)[C@@]1(C)C=C[C@@H](Cc2ccccc2)N1C(=O)OC	-7.8%	-2.0%	.
SMILES	Cruzain noTriton	Cruzain Triton	Papain inh
COc1ccc(C)cc1NC(=O)C(OC(=O)CNC(=O)c1ccc(Oc2ccccc2)cc1)c1ccccc1 (stereo not given)	?	-19.0%	.
Cn1cc(-c2nc3cnc(OCc4ccccc4)nc3n(CCC#N)c2=O)c2ccccc21	2.1%	0.7%	.
COc1ccc(C)cc1NC(=O)C(OC(=O)CNC(=O)c1cccc(F)c1)c1ccccc1 (stereo not given)	12.6µM*	?	.
COCCc1nn2c(=O)cc(COC(=O)c3ccc(C(C)(C)C)cc3)nc2s1	?	-10.2%	.
CCOC(=O)[C@H](CCc1ccccc1)N[C@@H](C)C(=O)N1[C@H](C(=O)O)C[C@H]2CCCC[C@@H]21	?	1.9%	11.2%
CCc1nnc(NC(=O)c2ccc(N3C(=O)CCC3=O)cc2)s1	-2.3%	-8.4%	.
NC(=O)CSc1nnc([C@@H](N)Cc2c[nH]c3ccccc23)o1	10µM*	8.91µM*	7.2%
COc1ccc(-c2nn(-c3ccccc3)cc2C2NC(=O)NC(C)=C2C(=O)OC(C)C)cc1Cl (stereo not given)	-12.6%	-9.6%	.
Cc1ccc(C(c2sc3nc(-c4ccco4)nn3c2O)N2CCOCC2)cc1 (stereo not given)	6.6%	-1.0%	.
COc1ccc(/C=C/C(=O)Nc2ccc(-n3nncc3-c3ccc(Br)cc3)cc2)cc1OC	.	.	-19.8%
CC(=O)NCCc1nc2ccccc2[nH]1	-7.1%	-2.2%	.
COc1ccc(/C=C/C(=O)Nc2ccc(-n3nncc3-c3ccccc3)cc2)cc1OC	15.8µM*	3.16µM*	-14.1%
CC(=O)Nc1ccc(/C=C/C(=O)c2ccc(-n3nncc3-c3ccccc3)cc2)cc1	.	.	-6.2%
CCCCNC(=O)CC1Nc2ccccc2NC1=O (stereo not given)	5.1%	-3.3%	.
Cc1onc(-c2ccccc2)c1C(=O)Nc1sc2c(c1C#N)CCC2	-20.7%	-5.2%	.
CCOCCOC(=O)c1ccc(NC(=O)/C=C/c2ccc(OC)c(OC)c2)cc1	?	-12.5%	.
c1ccc(CN2CN=C(Nc3nc4ccccc4s3)NC2)cc1	-8.3%	?	.
COc1cccc2c1OC(=O)CC2c1ccccc1C (stereo not given)	0.3%	1.6%	.
CNc1nc(N/N=C/c2ccc([N+](=O)[O-])cc2)nc(Nc2ccccc2)n1	-0.2%	-11.1%	.
COc1ccccc1OCc1nnc(SCC(=O)Nc2ccc(C)cc2)n1C	7.9%	3.2%	.
CSc1cccc(NC(=O)Cn2nnc(C(=O)NCCc3ccccc3)c2N)c1	?	-0.7%	.
Cc1ccc(O)c(C=Nc2ccc3[nH]ncc3c2)c1	7.4%	?	.
Cc1ccccc1OCCn1c(CCNC(=O)C2CCCCC2)nc2ccccc21	-2.3%	1.41µM*	-3.1%
CN1CCC[C@H](C(=O)OCC(=O)[C@]2(O)CC[C@@H]3[C@H]4CCC5=CC(=O)CC[C@@]5(C)[C@H]4[C@@H](O)C[C@]32C)C1	-10.0%	-0.3%	.
CCN(CCO)c1nc(SC)nc2c1sc1nc(-c3ccco3)c3c(c12)CCC3	6.31µM*	8.91µM*	12.6µM*
SMILES	Cruzain noTriton	Cruzain Triton	Papain inh
COc1nc(C#N)nc(N(C)C)n1	12.6µM*	10µM*	15.8µM*
CCOC(=O)c1sc(N/N=C/c2cccc(C)c2)nc1C	?	1.41µM*	1.26µM*
COc1ccc(N2CCN(C(=O)c3cnn(-c4ccc(OC)cc4)c3C3CCN(C(=O)OC(C)(C)C)CC3)CC2)cc1	-3.8%	-0.4%	.
CCn1nc(-c2ccccc2C)nc2c(=O)n(C)c(=O)nc1-2	.	.	-8.9%
COC(=O)CCC(C)C1CCC2C3CC[C@H]4CC(O)CC[C@@]4(C)C3CC(O)[C@]12C (stereo not given in full)	?	-9.1%	-6.0%
COc1ccc2c(Sc3ccccc3)c(C(=O)NCc3ccc(OC(C)C)cc3)[nH]c2c1	10.3%	-2.9%	.
COc1ccccc1CNC(=O)c1cc2sccc2n1Cc1ccc(Cl)cc1	-64.4%	-2.6%	.
CCN(C(=O)C1CCN(S(=O)(=O)c2ccc3c(c2)CCCN3C(C)=O)CC1)c1cccc(C)c1	?	-1.1%	.
CC(C)CCNC(=O)Cn1c(SCc2cccc(F)c2)nc2ccncc21	.	.	-13.7%
O=C(CNC(=O)C1CCCCC1)OCC(=O)c1ccc2c(c1)CCC2	.	.	-24.9%
CCC(C(=O)NC1CCCCC1)n1c(SCc2cccc(F)c2)nc2ccncc21 (stereo not given)	?	12.6µM*	-14.0%
Cc1ccc(N(C)S(=O)(=O)c2ccc(-c3coc(C)n3)cc2)cc1	-11.7%	-5.9%	.
Cc1nc(C)c(-c2ccc(SCC(=O)Nc3ccc(Cl)c(Cl)c3)nn2)s1	24.8%	-5.7%	.
CCOc1ccc(C(=O)NC(=S)Nc2ccc(NC(=O)CC)cc2)cc1[N+](=O)[O-]	?	-6.1%	.
C=Cc1ccc(CSc2nc(-c3ccccc3Cl)nc3c2Cc2c(CO)cnc(C)c2O3)cc1	9.9%	-4.2%	.
